In test [1] the target is MAP kinase-activated protein kinase 2 (Homo sapiens) (UniProt P49137). To be noted: at 10 µM.
Test [2] addresses MAP kinase-activated protein kinase 3 (Homo sapiens) (UniProt Q16644). The note with it: at 10 µM.
Test [3] concerns the target Serine/threonine-protein kinase MARK1 (Homo sapiens) (UniProt Q9P0L2). To be noted: at 1 µM.
Test [4] shares this target. The note with it: at 10 µM.
For test [5], the target named is Dual specificity mitogen-activated protein kinase kinase 1 (Homo sapiens) (UniProt Q02750). To be noted: at 1 µM.
Dual specificity mitogen-activated protein kinase kinase 1 (Homo sapiens), sequence (Q02750 whole entry): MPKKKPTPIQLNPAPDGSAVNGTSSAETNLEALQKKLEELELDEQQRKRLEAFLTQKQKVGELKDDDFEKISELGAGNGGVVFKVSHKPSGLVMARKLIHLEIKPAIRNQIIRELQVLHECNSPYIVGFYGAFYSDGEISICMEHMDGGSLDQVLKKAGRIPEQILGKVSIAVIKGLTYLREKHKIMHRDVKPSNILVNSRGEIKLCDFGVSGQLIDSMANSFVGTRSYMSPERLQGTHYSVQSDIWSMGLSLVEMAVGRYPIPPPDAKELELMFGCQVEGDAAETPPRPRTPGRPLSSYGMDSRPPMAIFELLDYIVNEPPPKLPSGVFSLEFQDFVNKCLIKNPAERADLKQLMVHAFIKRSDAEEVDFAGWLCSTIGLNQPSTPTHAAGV
Test [6] shares this target. To be noted: at 10 µM.
For test [7], the target named is Maternal embryonic leucine zipper kinase (Homo sapiens) (UniProt Q14680). The note with it: at 1 µM.
Test [8] shares this target. To be noted: at 10 µM.
Test [9] addresses Misshapen-like kinase 1 (Homo sapiens) (UniProt Q8N4C8). To be noted: at 1 µM.
Test [10] has the same target. The note with it: at 10 µM.
The target in test [11] is T1, Dual specificity mitogen-activated protein kinase kinase 6 (Homo sapiens) (UniProt P52564).
T1 sequence (whole entry): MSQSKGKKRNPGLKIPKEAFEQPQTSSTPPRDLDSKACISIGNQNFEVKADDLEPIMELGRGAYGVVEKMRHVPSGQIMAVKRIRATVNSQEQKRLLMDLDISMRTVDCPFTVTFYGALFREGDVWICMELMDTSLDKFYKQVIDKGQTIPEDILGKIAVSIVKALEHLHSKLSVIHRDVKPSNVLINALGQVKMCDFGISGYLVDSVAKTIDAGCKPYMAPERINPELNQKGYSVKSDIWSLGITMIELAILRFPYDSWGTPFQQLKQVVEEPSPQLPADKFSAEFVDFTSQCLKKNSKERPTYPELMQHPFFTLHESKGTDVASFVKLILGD
To be noted: at 1 µM.

The target of test [12] is T1, Dual specificity mitogen-activated protein kinase kinase 6 (Homo sapiens). The note with it: at 10 µM.
The target in test [13] is T2, Dual specificity mitogen-activated protein kinase kinase 7 (Homo sapiens) (UniProt O14733).
T2 sequence (whole entry): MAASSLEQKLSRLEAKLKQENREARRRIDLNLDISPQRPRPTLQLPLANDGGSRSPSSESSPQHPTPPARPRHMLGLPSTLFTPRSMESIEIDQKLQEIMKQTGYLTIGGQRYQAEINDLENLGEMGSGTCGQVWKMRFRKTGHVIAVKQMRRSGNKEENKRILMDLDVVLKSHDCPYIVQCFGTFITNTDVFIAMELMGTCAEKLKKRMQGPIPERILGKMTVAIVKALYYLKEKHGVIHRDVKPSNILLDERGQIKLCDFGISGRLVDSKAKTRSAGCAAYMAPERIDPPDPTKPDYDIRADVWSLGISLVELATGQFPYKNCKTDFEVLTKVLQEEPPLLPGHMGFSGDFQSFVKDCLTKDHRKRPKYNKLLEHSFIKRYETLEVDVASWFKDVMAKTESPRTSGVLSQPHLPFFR
To be noted: at 1 µM.

The target of test [14] is T2, Dual specificity mitogen-activated protein kinase kinase 7 (Homo sapiens). The note with it: at 10 µM.
Test [15] addresses Myosin light chain kinase, smooth muscle (Homo sapiens) (UniProt Q15746). The note with it: at 1 µM.
Test [16] shares this target. The note with it: at 10 µM.
Test [17] deals with Mitogen-activated protein kinase kinase kinase 9 (Homo sapiens) (UniProt P80192). To be noted: at 1 µM.
For test [18] the target is unchanged. To be noted: at 10 µM.
For test [19], the target named is Serine/threonine-protein kinase MRCK alpha (Homo sapiens) (UniProt Q5VT25). The note with it: at 1 µM.
Test [20] shares this target. The note with it: at 10 µM.

Serine/threonine-protein kinase MARK1 (Homo sapiens), sequence (Q9P0L2 whole entry, looked up): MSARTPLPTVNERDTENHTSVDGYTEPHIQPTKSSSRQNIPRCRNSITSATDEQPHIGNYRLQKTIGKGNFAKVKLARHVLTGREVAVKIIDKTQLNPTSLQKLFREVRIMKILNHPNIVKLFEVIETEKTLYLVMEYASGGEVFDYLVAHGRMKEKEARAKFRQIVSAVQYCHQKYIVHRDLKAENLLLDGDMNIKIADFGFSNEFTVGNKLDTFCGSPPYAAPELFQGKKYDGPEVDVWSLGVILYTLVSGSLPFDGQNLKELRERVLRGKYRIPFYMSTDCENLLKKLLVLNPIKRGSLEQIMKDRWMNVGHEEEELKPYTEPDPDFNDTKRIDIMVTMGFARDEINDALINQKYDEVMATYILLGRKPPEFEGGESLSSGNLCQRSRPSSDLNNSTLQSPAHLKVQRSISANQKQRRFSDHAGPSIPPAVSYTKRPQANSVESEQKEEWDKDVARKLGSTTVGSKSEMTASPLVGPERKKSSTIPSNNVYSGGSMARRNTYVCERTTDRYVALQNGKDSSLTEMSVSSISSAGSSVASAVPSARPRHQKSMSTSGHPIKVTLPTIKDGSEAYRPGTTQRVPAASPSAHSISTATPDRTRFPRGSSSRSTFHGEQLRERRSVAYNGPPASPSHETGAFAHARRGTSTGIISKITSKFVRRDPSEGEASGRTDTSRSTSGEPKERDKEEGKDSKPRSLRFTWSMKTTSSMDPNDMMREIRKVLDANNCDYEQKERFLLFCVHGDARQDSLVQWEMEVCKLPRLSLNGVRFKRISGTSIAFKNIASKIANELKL
Misshapen-like kinase 1 (Homo sapiens), sequence (Q8N4C8 whole entry, looked up): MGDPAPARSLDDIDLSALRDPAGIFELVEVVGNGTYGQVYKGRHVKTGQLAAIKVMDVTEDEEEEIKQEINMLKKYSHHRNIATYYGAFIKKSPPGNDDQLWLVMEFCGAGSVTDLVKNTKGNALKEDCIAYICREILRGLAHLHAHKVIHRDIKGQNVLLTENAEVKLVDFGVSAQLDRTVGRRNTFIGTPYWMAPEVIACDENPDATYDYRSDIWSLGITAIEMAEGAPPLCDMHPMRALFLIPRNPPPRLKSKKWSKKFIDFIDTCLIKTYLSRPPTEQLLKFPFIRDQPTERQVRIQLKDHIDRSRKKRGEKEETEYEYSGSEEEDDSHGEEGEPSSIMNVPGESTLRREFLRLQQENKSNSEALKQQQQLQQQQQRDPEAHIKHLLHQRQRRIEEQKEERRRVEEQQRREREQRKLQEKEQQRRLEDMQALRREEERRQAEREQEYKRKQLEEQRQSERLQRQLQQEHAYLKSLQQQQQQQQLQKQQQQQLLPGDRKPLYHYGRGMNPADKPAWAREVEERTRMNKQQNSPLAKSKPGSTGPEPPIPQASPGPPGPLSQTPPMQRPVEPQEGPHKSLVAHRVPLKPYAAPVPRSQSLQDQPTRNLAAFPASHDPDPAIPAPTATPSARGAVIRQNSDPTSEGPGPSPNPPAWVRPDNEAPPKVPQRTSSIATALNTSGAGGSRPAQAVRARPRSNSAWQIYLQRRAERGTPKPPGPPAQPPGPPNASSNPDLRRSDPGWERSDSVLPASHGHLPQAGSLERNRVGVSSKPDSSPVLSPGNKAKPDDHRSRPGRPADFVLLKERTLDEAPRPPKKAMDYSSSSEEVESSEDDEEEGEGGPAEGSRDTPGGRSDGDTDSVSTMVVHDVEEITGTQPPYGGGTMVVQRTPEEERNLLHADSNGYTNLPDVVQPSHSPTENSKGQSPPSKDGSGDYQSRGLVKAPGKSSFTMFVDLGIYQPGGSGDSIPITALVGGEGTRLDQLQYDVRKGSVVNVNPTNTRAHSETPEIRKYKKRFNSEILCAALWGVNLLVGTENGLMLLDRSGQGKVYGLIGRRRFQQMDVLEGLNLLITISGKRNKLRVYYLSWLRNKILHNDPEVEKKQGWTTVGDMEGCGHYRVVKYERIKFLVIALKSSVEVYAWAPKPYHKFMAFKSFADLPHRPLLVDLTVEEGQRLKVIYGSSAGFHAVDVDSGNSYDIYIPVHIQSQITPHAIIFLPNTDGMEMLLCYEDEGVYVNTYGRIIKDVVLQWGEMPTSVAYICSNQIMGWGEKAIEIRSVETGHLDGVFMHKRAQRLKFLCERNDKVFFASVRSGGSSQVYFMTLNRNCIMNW
Myosin light chain kinase, smooth muscle (Homo sapiens), sequence (Q15746 whole entry): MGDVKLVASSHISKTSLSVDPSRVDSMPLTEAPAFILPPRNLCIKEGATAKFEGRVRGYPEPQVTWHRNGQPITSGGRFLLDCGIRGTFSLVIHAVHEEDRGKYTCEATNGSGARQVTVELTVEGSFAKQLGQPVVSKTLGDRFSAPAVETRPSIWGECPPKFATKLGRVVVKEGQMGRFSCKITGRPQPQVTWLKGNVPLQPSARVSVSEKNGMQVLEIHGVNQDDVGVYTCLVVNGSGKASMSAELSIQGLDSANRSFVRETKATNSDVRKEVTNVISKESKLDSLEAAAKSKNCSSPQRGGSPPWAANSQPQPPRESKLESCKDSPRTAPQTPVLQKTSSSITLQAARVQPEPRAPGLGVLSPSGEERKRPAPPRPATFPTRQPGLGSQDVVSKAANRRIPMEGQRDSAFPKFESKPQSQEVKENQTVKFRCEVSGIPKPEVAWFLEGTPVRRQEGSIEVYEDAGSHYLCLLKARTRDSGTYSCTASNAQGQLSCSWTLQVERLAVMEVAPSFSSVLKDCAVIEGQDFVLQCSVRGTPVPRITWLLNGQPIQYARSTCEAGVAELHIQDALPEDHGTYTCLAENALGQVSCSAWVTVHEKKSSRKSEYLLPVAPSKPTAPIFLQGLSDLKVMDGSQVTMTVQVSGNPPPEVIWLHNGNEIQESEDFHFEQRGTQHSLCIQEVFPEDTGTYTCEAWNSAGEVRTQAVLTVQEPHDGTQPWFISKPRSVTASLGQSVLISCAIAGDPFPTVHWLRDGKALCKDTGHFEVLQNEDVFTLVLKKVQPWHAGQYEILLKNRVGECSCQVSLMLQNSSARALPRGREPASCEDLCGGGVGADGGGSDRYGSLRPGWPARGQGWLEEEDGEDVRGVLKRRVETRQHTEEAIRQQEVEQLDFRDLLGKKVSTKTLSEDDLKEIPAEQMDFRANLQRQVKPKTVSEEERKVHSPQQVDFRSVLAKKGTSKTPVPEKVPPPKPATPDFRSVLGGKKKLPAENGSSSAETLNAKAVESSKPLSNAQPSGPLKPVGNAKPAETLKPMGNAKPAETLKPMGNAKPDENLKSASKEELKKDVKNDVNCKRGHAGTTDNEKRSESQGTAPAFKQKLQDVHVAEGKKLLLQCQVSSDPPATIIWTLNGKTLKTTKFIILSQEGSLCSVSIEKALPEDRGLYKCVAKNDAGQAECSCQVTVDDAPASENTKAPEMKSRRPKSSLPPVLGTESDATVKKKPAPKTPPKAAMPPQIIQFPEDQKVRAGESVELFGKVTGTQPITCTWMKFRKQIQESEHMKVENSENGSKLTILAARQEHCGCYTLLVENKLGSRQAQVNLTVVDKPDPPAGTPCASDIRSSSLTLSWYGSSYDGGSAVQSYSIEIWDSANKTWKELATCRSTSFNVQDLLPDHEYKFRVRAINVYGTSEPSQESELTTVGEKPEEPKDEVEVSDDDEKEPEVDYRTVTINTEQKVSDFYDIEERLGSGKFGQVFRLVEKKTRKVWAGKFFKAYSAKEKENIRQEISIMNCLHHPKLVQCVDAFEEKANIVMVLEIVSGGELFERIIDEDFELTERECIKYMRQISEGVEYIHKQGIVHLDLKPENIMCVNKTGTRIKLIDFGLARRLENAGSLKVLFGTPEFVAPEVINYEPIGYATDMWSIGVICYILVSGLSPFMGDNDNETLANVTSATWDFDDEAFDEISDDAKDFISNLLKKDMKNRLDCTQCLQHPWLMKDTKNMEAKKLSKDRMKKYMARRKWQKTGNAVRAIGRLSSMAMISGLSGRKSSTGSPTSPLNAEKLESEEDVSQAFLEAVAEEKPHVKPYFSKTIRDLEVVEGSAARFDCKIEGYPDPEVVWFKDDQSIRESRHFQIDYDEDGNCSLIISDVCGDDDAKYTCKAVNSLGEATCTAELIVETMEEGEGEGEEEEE
MAP kinase-activated protein kinase 2 (Homo sapiens), sequence (P49137 whole entry, looked up): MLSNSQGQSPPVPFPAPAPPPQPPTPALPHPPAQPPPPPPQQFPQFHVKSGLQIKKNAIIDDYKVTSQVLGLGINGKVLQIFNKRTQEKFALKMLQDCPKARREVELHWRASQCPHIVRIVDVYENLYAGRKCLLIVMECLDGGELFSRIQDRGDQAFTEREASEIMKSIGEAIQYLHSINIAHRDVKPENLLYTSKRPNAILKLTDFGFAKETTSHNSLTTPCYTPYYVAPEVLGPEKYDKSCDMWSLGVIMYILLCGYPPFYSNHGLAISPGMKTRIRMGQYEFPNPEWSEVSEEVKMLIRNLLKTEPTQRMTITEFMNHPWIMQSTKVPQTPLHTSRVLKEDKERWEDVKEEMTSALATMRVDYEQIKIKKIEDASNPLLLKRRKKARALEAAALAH

In the case of `CN(C)c1ccc(/C=C2\C(=O)Nc3ccccc32)cc1`, the residual activity in [1] stood at 93%; in test [2] it was 94%; in test [3], 83%; in [4] it was 49%; in test [5] it was 114%; in test [6] it was 73%. The residual activity in [7] was 49%; in test [8] it was 26%; in [9], 82%; in [10], 30%; in [11], 97%; in test [12], 91%. Moreover, the residual activity in test [13] was 91%; in test [14] it was 84%; in test [15] it was 77%; in test [16], 56%; in test [17] it was 39%; in [18] it was 16%. Besides, the residual activity was found to be 113% in test [19] and 105% in test [20].

Take `COc1cc2ncnc(N3CCN(C(=O)Nc4ccc(Oc5ccccc5)cc4)CC3)c2cc1OC`: the residual activity in [1] turned out to be 110%; in test [2] it was 117%; in test [3] it was 86%; in test [4] it was 78%; in test [5] it was 115%; in [6] it was 94%. Besides, the residual activity in test [7] was 81%; in test [8], 101%; in test [9], 95%; in test [10], 88%; in [11], 87%; in test [12], 81%. Also, the residual activity turned out to be 144% in [13]; 111% in [14]; 77% in test [15]; 97% in test [16]; 87% in [17]; 91% in [18].

Turning to `O=C1c2ccccc2-[n+]2ccc3c([nH]c4ccccc43)c21`, the residual activity in [1] was 98%; in test [2] it was 89%; in test [3], 80%; in test [4], 77%; in test [5], 97%; in test [6], 110%. For the same molecule, the residual activity in test [7] was determined as 85%; in test [8], 67%; in test [9], 99%; in test [10] it was 87%; in test [11], 109%; in [12] it was 92%. For the same molecule, the residual activity in [13] came out at 91%; in [14], 97%; in test [15], 95%; in test [16], 79%; in test [17], 91%; in test [18], 83%. The residual activity in [19] is 100%; in test [20] it was 86%.

On to `O=C1NC(=O)c2cc(Nc3ccc(F)cc3)c(Nc3ccc(F)cc3)cc21`, for which the residual activity came out at 93% in [1]; 69% in test [2]; 82% in test [3]; 75% in test [4]; 109% in test [5]; 122% in [6]. The residual activity in [7] was 89%; in test [8] it was 76%; in test [9] it was 83%; in test [10], 71%; in test [11], 72%; in test [12] it was 58%. For the same molecule, the residual activity in test [13] is 98%; in test [14], 97%; in [15], 55%; in test [16], 70%; in test [17], 86%; in [18], 75%. The figures for the residual activity in [19] and in [20] were 100% and 111%, respectively.

For `Nc1nc(Nc2ccc(S(N)(=O)=O)cc2)nn1C(=S)Nc1c(F)cccc1F`, the residual activity is 9% in test [1]; 41% in test [2]; -1% in [3]; 0% in test [4]; 16% in [5]; 6% in [6]. In addition, the residual activity in test [7] is 17%; in test [8] it was 24%; in test [9], 18%; in test [10] it was 2%; in [11] it was 26%; in test [12], 20%. Moreover, the residual activity was 65% in [13]; 16% in [14]; 79% in test [15]; 29% in test [16]; -1% in test [17]; -1% in [18]. For the same molecule, the residual activity turned out to be 28% in [19] and 24% in test [20].

Take `O=C1NC(=O)c2c1c1c3ccccc3[nH]c1c1[nH]c3cc(Br)ccc3c21`: the residual activity in test [1] was 93%; in [2], 89%; in test [3] it was 67%; in test [4] it was 34%; in [5] it was 75%; in test [6], 98%. Also, the residual activity in test [7] turned out to be 87%; in [8], 82%; in test [9], 109%; in test [10], 90%; in [11], 94%; in [12], 87%. For the same molecule, the residual activity in test [13] came out at 87%; in test [14] it was 86%; in test [15] it was 27%; in test [16] it was 37%; in test [17] it was 85%; in [18], 31%. Also, the results for the residual activity in test [19] and in test [20] were 87% and 88%, respectively.

Regarding `Nc1n[nH]c2nnc(-c3c(-c4ccccc4)nn4ccccc34)cc12`, the residual activity in [1] is 94%; in test [2], 93%; in [3] it was 83%; in test [4], 78%; in test [5] it was 89%; in [6], 38%. Further, the residual activity in test [7] was determined as 91%; in test [8], 97%; in [9], 89%; in [10], 39%; in test [11] it was 104%; in [12], 65%. For the same molecule, the residual activity in test [13] worked out at 88%; in test [14], 70%; in test [15] it was 113%; in test [16] it was 74%; in test [17] it was 86%; in test [18] it was 31%. The residual activity was determined as 111% in [19] and 98% in test [20].
